Assay outcomes (PubChem)
Shown is part of a subset that was picked to be rich in hits.
nsP2pro inh – CHIKV nsP2 protease inhibition, primary qHTS | FRET peptide cleavage, nsP2pro, fluorescence 1 h | Potency, µM (top dose mostly 24.9 µM), actives largely listed as inhibitors | 1.1% of 31,000 active | AID 1964107; note: nearly all actives have a fitted effect of over 60% in size
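Enzyme 150 nM, substrate 2.5 uM (both final); Tris-HCl 10 mM pH 8.0 + 0.01% Tween 20; cpd up to 25 uM, 7 pts; 15 min preinc., 1 h RT; fluorescence ex 525/em 598.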
nsP2 cell sec – inhibits CHIKV nsP2 protease in cells; cell-based CHIKV nsP2 protease reporter assay; 10% of 450 active; AID 1964100; shares compounds with nsP2pro inh; Potency, µM (highest dose often 51.1 µM), most hits filed as inhibitors; note: nearly all actives have a fitted effect of over 70% in size
CHIKV NSP2 FL – selectivity test for CHIKV nsP2 protease inhibitors: full-length NSP2; shares compounds with nsP2pro inh; Full-length CHIKV NSP2 protease enzymatic counterscreen; Potency, µM (doses to about 50.7 µM), hits mostly inhibitors; 39% of 410 active; note: nearly all actives have a fitted effect of over 65% in size
Furin counterscr – selectivity counter-screen for CHIKV nsP2 protease inhibitors: human furin; Potency, µM (titrated, usually from 50.6 µM), actives largely listed as inhibitors; AID 1964102; Recombinant human furin enzymatic counterscreen, fluorogenic substrate; shares compounds with nsP2pro inh; 6% of 410 active
NS23 peptide cs – blocks CHIKV nsP2 protease cleavage of endogenous NS2/3 peptide; shares compounds with nsP2pro inh; Purified CHIKV nsP2 protease, endogenous NS2/3 peptide cleavage; Potency, µM (top dose mostly 51 µM), hits mostly inhibitors; 34% of 410 active; AID 1964103; note: nearly all actives have a fitted effect of over 55% in size
Papain cs – papain protease inhibition, counterscreen for nsP2pro inhibitors. 5% of 410 active. Potency, µM (top dose mostly 51 µM), actives largely listed as inhibitors. purified papain protease activity, enzymatic inhibition. shares compounds with nsP2pro inh
nsP2pro confirm – confirmation of CHIKV nsP2 protease inhibitors; Potency, µM (top dose mostly 25.5 µM), hits mostly inhibitors; shares compounds with nsP2pro inh; AID 1964105; CHIKV nsP2 protease enzymatic activity, qHTS; 43% of 410 active; note: nearly all actives have a fitted effect of over 75% in size
HCV NS3 counter – HCV NS3/4A protease inhibition, counterscreen; shares compounds with nsP2pro inh; HCV NS3/4A protease biochemical counterscreen; Potency, µM (highest dose often 50.9 µM), actives largely listed as inhibitors; 20% of 410 active; AID 1964106; note: nearly all actives have a fitted effect of over 55% in size
A number is an active result; - = inactive; ? = inconclusive; [ ] = dose if it differs, or a comment. Calls come from the whole dose curve.

SMILES	nsP2pro inh	others
COCCN1C(=O)CC[C@]2(C(=O)N3CCCCCC3)CCCC[C@@H]12	-
O=c1n(CCN2CCCC(N[S+](=O)([O-])c3ccccc3)C2)nc2n1CCCC2 (stereo not drawn)	-
COc1ccc2nccc(C(=O)CC[C@@H]3CCN(CC#Cc4cc(F)cc(F)c4F)C[C@@H]3C(=O)O)c2c1	-
COc1cccc(NC(=S)N2CCN(c3cccc(C(F)(F)F)n3)CC2)n1	-
CC(NC(=O)CNC(=O)c1cccc(-c2ccc(C(F)(F)F)cc2)c1)c1ccc(F)cc1 (stereo not drawn)	-
O=C(O)c1ccc(-c2ccc3ncnc(NCC4CCCO4)c3c2)o1 (stereo not drawn)	-
O=C1CC2(CCN(S(=O)(=O)c3cccs3)CC2)Oc2ccccc21	-
CCc1nc2ccc(C(=O)N3CCN(c4cccc(OC)c4)CC3)cc2nc1CC	-
CC(=O)Nc1ccc(CC(=O)O)cc1	-
CCCS(=O)(=O)N1C[C@@H](Oc2cccnc2)C[C@H]1C(N)=O	-
Cc1c(C(=O)OC2CCCCCC2)[nH]c2c1C(=O)CC(c1ccccc1Cl)C2 (stereo not drawn)	-
O=C(Nc1ccccc1)N[C@H]1CO[C@H]2[C@@H]1OC[C@@H]2Nc1nccc(-c2cccs2)n1	-
N#CN1CCC[C@@H](n2nc(-c3ccc(Oc4ccc(F)cc4F)cc3)c(C(N)=O)c2N)C1	?	nsP2 cell sec=-;CHIKV NSP2 FL=18.3µM;Furin counterscr=-;NS23 peptide cs=?;Papain cs=?;nsP2pro confirm=7.11µM;HCV NS3 counter=-
COc1ccccc1OC1(C(=O)O)CCN(Cc2ccc(-c3ccn[nH]3)o2)CC1	1µM	nsP2 cell sec=?;CHIKV NSP2 FL=?;Furin counterscr=-;NS23 peptide cs=-;Papain cs=-;nsP2pro confirm=-;HCV NS3 counter=-
N#Cc1ccnc(N2C(=O)CC[C@H]2C(=O)N(c2cncc(F)c2)[C@H](C(=O)NC2CC(F)(F)C2)c2ccccc2Cl)c1	?	nsP2 cell sec=?;CHIKV NSP2 FL=-;Furin counterscr=-;NS23 peptide cs=-;Papain cs=-;nsP2pro confirm=-;HCV NS3 counter=?
O=C1c2ccccc2NC(c2ccc(-c3cccs3)o2)N1O (stereo not drawn)	5.6µM	nsP2 cell sec=-;CHIKV NSP2 FL=-;Furin counterscr=-;NS23 peptide cs=-;Papain cs=-;nsP2pro confirm=-;HCV NS3 counter=-
Cc1ccc(-n2nc(C)c([C@@H]3C=C[C@@H](NCc4ccc(F)cc4)C3)c2C)cc1Cl	-
COC1(O[C@H]2CC[C@H]3[C@@H]4CC[C@H]5C[C@@H]6S[C@@H]6C[C@]5(C)[C@H]4CC[C@]23C)CCCC1	-
COc1cc(Nc2nc(-c3ccncc3)nc3ccccc23)ccc1F	-
Cc1nn(C(=O)CCC(=O)N2CCC(Cc3nncn3CC3CC3)CC2)c2ccccc12	-
COc1cc(Nc2nc(-c3ccncc3)nc3ccccc23)ccc1N1CCN(C)CC1	-
COc1cc(O)c(C(CC(=O)N2CCC(c3ccccc3)CC2)c2ccc(C)cc2)c(OC)c1 (stereo not drawn)	-
COc1ccc(C(=O)N2CCC(C(=O)Nc3ccc(Cl)cc3)CC2)cc1	-
Cc1cc(C)nc(NC(=S)N2CCN(c3ccccc3C#N)CC2)c1	-
COC(=O)Nc1c(N)nc(-c2nn(Cc3ccccc3F)c3ncc(F)cc23)nc1N	-
SMILES	nsP2pro inh	others
CC(C)CC(=O)N1[C@@H](c2ccco2)[C@@H](CO)C[C@]12CCCCN(CCO)C2=O	?	nsP2 cell sec=-
Cc1ccc(SCC(=O)Nc2cccc(-c3nc4cc(Cl)ccc4o3)c2C)cc1	-
CC(CCc1ccc(O)cc1)NCCc1ccc(O)c(O)c1 (stereo not drawn)	-
O=C(c1ccc2ccccc2n1)N1CCC(n2cc(-c3nc(-c4ccccc4)no3)nn2)C1 (stereo not drawn)	-
COCC1CN(C)CC12CCN(Cc1cccnc1)CC2 (stereo not drawn)	-
CC(C)c1ccc(-n2cc(CN3CCCC(O)(CN(C)C)C3)cn2)cc1 (stereo not drawn)	-
Cc1ccccc1-c1nccc2c(=O)cc(C3=CCOCC3)oc12	-
Clc1ccccc1-c1nc(NCc2ccc(-c3cccnc3)cc2)c2ccccc2n1	-
